Assay [1] is described as follows: NCI Yeast Anticancer Drug Screen. Data for the rad50 strain (AID 155).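 Note: 0% = growth of vehicle-only cultures of the same strain.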 The following applies: S. cerevisiae rad50 strain growth inhibition; at 50.0 µM; stronger effect = higher value. In short, it runs like this: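 Inhibition values express reduced yeast growth in compound-treated cultures relative to vehicle-treated controls.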
Assay [2] can be described thus: NCI Yeast Anticancer Drug Screen. Data for the mec2-1 strain (AID 157). The following applies: S. cerevisiae mec2-1 strain, at 50.0 µM, stronger effect = higher value. An outline of the steps: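 Strain: mec2-1 (DNA repair/cell cycle alteration). Compound exposure, then growth measured; inhibition expressed relative to vehicle.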
Assay [3] can be described thus: NCI Yeast Anticancer Drug Screen. Data for the sgs1 mgt1 strain (AID 161).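 Note: 0% = growth of cultures given vehicle only.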 The settings on record: S. cerevisiae sgs1 mgt1 strain, at 50.0 µM, stronger effect = higher value. In short, it runs like this:
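Genetically altered yeast, compound exposure, growth inhibition relative to vehicle.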

Assay [4] in a line: NCI Yeast Anticancer Drug Screen. Data for the cln2 rad14 strain (AID 165).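 Note: 0% = growth equal to vehicle treated cultures.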 The following applies: S. cerevisiae cln2 rad14 strain, at 50.0 µM, stronger effect = higher value. An outline of the steps: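 Compounds are applied to the cln2 rad14 yeast strain, and growth is then compared with that of vehicle-treated cultures to give inhibition.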
Assay [5] in a line: NCI Yeast Anticancer Drug Screen. Data for the bub3 strain (AID 167). The following applies: S. cerevisiae bub3 mutant strain, at 50.0 µM, stronger effect = higher value. In short, it runs like this:
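Steps: expose the mutant yeast strain to compound; grow alongside vehicle-treated cultures; measure growth; express inhibition against the vehicle cultures.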

Assay [6] can be described thus: NCI Yeast Anticancer Drug Screen. Data for the mlh1 rad18 strain (AID 175). The following applies: S. cerevisiae mlh1 rad18 strain growth inhibition; at 50.0 µM; stronger effect = higher value. An outline of the steps: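 Read-out is yeast growth inhibition, calculated against vehicle-only controls. The compound was applied to a strain engineered with DNA damage repair alterations.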

Our source for the growth inhibition values is PubChem BioAssay (NCI).

SMILES strings stand for the structures. The panel holds about 79,000 compounds, 15% with a hit somewhere; the sample as a whole holds those more often. Values without a mark were called inactive. Calls of active or inactive are those of the source. Cut-off read from the data, not from the text of the source: active = growth inhibition above about 70%; inactive = the rest. Where a SMILES comes first, the peptide text is derived from it. The star is where a group is joined. ONb = O=[N+]([O-])c1ccc(CO*)cc1; Boc = CC(C)(C)OC(=O)*

Regarding `COc1cc(OC)cc(OCc2nc3cc(C(F)(F)F)ccc3nc2-c2ccccc2)c1`, the growth inhibition in assay [1] was -17.8%; in assay [2] it was -3.5%; in assay [3], 5.9%; in assay [4], -6.2%; in assay [5], -0.95%; in assay [6], -53.8%.
Regarding `O=C1CC(c2ccccc2)C(c2ccccc2)C1C(=O)OC1CCCCC1` (stereo unspecified), the growth inhibition was 0.5% in assay [1]; 2.85% in assay [2]; 0.65% in assay [3]; -62.5% in assay [4]; 0.55% in assay [5]; -15.4% in assay [6].
For `CCS(=O)(=O)/C=C(\C(=O)c1ccccc1)c1ccccc1`, the growth inhibition in assay [1] is 83.1% (active); in assay [2], 93.5% (active); in assay [3], 94% (active); in assay [4] it was 47.2%; in assay [5] it was 89.8% (active); in assay [6], 93.3% (active).
Turning to `Cc1ccccc1-n1c(=O)sc2c(=O)n(-c3ccccc3)c(=S)[nH]c21`, the growth inhibition is -11.2% in assay [1]; -23.4% in assay [2]; 6.9% in assay [3]; 6.2% in assay [4]; 0.6% in assay [5]; -18.9% in assay [6].
`Cc1cc(=O)c2cc(N=Cc3ccc(N(C)C)cc3)ccc2o1`: the growth inhibition in assay [1] is 5.25%; in assay [2], -10.9%; in assay [3] it was -16.8%; in assay [4], 17.1%; in assay [5], 0.75%; in assay [6], 16.1%.
On to `COc1ccccc1NC(=O)C1=C(C)NC(C)=C(C(=O)Nc2ccccc2OC)C1c1ccccc1Cl`, for which the growth inhibition is 11.3% in assay [1]; -4.4% in assay [2]; 3.85% in assay [3]; 17.9% in assay [4]; -6.45% in assay [5]; 23.4% in assay [6].
Regarding `N#CC(C(=O)O)C1(c2ccccc2)CCCCC1` (stereo unspecified), the growth inhibition in assay [1] was -13%; in assay [2], 4.95%; in assay [3] it was -5.3%; in assay [4] it was -16%; in assay [5] it was 1.1%; in assay [6] it was -3.45%.
With `O=C1C(Br)=C(Br)C(=O)C2=C1C1c3ccccc3C2c2ccccc21`, the growth inhibition is 98.5% (active) in assay [1]; 98.2% (active) in assay [2]; 97.8% (active) in assay [3]; 97% (active) in assay [4]; 98.2% (active) in assay [5]; 97.8% (active) in assay [6].
On to `O=C(O)C(Cc1ccccc1)N1C(=O)c2ccccc2C1=O` (stereo unspecified), for which the growth inhibition in assay [1] was 1.7%; in assay [2], -17.5%; in assay [3], -35.6%; in assay [4], -19.6%; in assay [5], -36.5%; in assay [6] it was 5.55%.
With `Cc1ccc(S(=O)(=O)N2CCSCCSCCSCCSCC2)cc1`, the growth inhibition is -1.3% in assay [1]; -0.1% in assay [2]; 7.1% in assay [3]; 10.6% in assay [4]; -8.9% in assay [5]; -39.1% in assay [6].
As to `NCCSS(=O)(=O)CCN`, the growth inhibition was -17.4% in assay [1]; -4.6% in assay [2]; 18.4% in assay [3]; -18.4% in assay [4]; 1.95% in assay [5]; 3.4% in assay [6].
As to `C[N+]12CCCCC1CC2` (stereo unspecified), the growth inhibition in assay [1] was 29.4%; in assay [2], -5.25%; in assay [3], -7.35%; in assay [4] it was -39.5%; in assay [5] it was -40.3%; in assay [6], 9.85%.
As to `N#CNC(=O)c1ccc(Cl)cc1`, the growth inhibition in assay [1] is -2.8%; in assay [2] it was -12.5%; in assay [3], -11.1%; in assay [4], -21.4%; in assay [5] it was -14.4%; in assay [6] it was -0.4%.
Regarding `O=C(NC(=S)Nc1ccsc1)c1ccccc1`, the growth inhibition is 14.6% in assay [1]; 0.7% in assay [2]; 2.6% in assay [3]; 8.85% in assay [4]; -2.15% in assay [5]; -6.35% in assay [6].
`CC1(C)COC(=O)OC1`: the growth inhibition in assay [1] is 17.8%; in assay [2], 11.5%; in assay [3] it was 16.4%; in assay [4], 12.8%; in assay [5], 14.8%; in assay [6] it was 16.9%.
Turning to `CCOC(=O)C(OC(C)=O)(C(=O)OCC)C(O)c1cccnc1` (stereo unspecified), the growth inhibition is 15.1% in assay [1]; -2.25% in assay [2]; 16.3% in assay [3]; -37.5% in assay [4]; 8% in assay [5]; -1.05% in assay [6].
Turning to `O=C1C2=C(c3ccccc31)C(c1ccccc1Cl)N1C(=O)CCSC1=N2` (stereo unspecified), the growth inhibition in assay [1] is 2.9%; in assay [2], 0.4%; in assay [3], 13.9%; in assay [4] it was 8.85%; in assay [5] it was 4.65%; in assay [6], -3.45%.
With `O=C(C[n+]1ccccc1CCCO)c1ccc(F)cc1`, the growth inhibition was 3.55% in assay [1]; -19.7% in assay [2]; 4.6% in assay [3]; 28.3% in assay [4]; 3% in assay [5]; 8.45% in assay [6].
For `CSC1(C)C(=O)Nc2cc([N+](=O)[O-])ccc21` (stereo unspecified), the growth inhibition in assay [1] was 1.7%; in assay [2], -11.1%; in assay [3], 0.6%; in assay [4], -14.2%; in assay [5], -32.5%; in assay [6] it was -5.55%.
Turning to `CC(C)CC(NC(=O)OC(C)(C)C)C(=O)NC(CCC(=O)OCc1ccc([N+](=O)[O-])cc1)C(=O)OCc1ccc([N+](=O)[O-])cc1` (stereo not drawn) (Boc-Leu-Glu(ONb)-ONb; configuration not given here), the growth inhibition in assay [1] is -9.3%; in assay [2], -25.5%; in assay [3] it was -4.5%; in assay [4], 4%; in assay [5] it was -10.1%; in assay [6], 8.35%.
For the compound `CCCCc1ccc(NC(=O)c2cccnc2)cc1`, the growth inhibition is 3% in assay [1]; 14.4% in assay [2]; 36.5% in assay [3]; 15.2% in assay [4]; -3.4% in assay [5]; 27.6% in assay [6].
